Assay outcomes as filed in PubChem.
This is a sample that favours compounds with a hit; in the whole collection about 2.5% have one here.
GRK2 aptamer HTS = human GRK2 inhibition via aptamer displacement. P25098. bead flow cytometry, FAM-aptamer displacement from GRK2. inhibition of aptamer binding, % at 10 µM. 330,000 tested, 0.59% active;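 active = inhibition of aptamer binding above 40%, roughly 3 SD of noise, on plates passing a quality check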;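 also: median bead fluorescence of bound FAM aptamer so fluorescent compounds give negative values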
Target sequence (P25098 whole entry, looked up): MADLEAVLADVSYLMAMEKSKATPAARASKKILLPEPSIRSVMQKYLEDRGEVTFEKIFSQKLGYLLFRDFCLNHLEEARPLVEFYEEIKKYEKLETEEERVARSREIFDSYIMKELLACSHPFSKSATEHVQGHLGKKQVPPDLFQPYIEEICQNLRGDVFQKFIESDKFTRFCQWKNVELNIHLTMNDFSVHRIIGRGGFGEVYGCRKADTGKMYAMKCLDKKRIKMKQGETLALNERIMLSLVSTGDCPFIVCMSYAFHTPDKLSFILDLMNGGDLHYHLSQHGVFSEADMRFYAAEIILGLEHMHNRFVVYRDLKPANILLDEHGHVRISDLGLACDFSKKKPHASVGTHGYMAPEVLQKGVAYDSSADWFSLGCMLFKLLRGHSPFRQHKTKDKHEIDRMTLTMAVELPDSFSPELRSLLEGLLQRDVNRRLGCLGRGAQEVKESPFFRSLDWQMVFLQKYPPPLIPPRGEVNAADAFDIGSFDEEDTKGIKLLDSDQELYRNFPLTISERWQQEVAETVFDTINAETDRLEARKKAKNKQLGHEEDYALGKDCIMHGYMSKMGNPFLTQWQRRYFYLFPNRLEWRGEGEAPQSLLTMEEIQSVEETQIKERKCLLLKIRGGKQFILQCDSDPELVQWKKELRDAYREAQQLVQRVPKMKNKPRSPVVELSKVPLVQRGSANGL
MEKK2mut PB1 HTS = signal of MEK5 binding to mutant human MEKK2 PB1 domain; 290,000 tested, 0.35% active; AID 1530; bead flow cytometry, Alexa488-MEK5 binding to MEKK2 mutant; percent response, % at 10 µM; in the data active = percent response above about 24%, passing the limit was not always enough
MEKK3 PB1 HTS = raises or lowers MEK5 binding to the human MEKK3 PB1 domain; Q99759; bead-based flow cytometry, Alexa488-MEK5 binding to MEKK3; actives lie on both sides; 0 = blocked by unlabeled MEK5, 100 = vehicle; binding response (% of control), % at 10 µM; 290,000 tested, 1.4% active;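 active = binding response more than 3 SD above or below the average of its plate-row segment, actives on both sides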;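 also: Alexa488 bead fluorescence after subtracting the streptavidin-only scavenger bead signal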
MEKK2wt PB1 HTS = raises or lowers MEK5 binding to wildtype human MEKK2 PB1 domain; Q9Y2U5; bead flow cytometry, Alexa488-MEK5 binding to MEKK2 WT; actives lie on both sides; binding response (% of control), % at 10 µM; 290,000 tested, 1.1% active; AID 1531; in the data active = binding response below about 67% or above about 130%
MEKK2wt confirm = raises or lowers MEK5 binding to wildtype human MEKK2, retest. shares compounds with MEKK3 PB1 HTS. bead flow cytometry, Alexa488-MEK5 binding to MEKK2 WT; actives lie on both sides. binding response (% of control), % at 10 µM. 5,900 tested, 2.4% active; in the data active = binding response below about 16% or above about 210%; inactive = in between
MEKK2mut-MEK5 = signal of MEK5 binding to mutant human MEKK2, retest; shares compounds with MEKK3 PB1 HTS; bead flow cytometry, Alexa488-MEK5 binding to MEKK2 mutant; percent response, % at 10 µM; 5,900 tested, 2% active; AID 1893; in the data active = percent response mostly above about 71%, no sharp cut-off; inactive = mostly below about 38%;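 also: higher means compound restores mutant binding toward wildtype level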
MEKK3 confirm = MEKK3-MEK5 PB1 inhibition, single concentration confirmation. shares compounds with MEKK3 PB1 HTS. bead flow cytometry, Alexa488-MEK5 binding to MEKK3; hits give low values. binding response (% of control), % at 10 µM. 5,900 tested, 1.8% active;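 active = binding response below 72% of control, or above a set upper limit, though filed actives all read lower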;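 also: 100% = DMSO only wells and 0% = binding blocked by excess unlabeled MEK5; lower values mean stronger disruption of MEK5 binding to MEKK3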
* hit, by the source's call; · = no result given; [ ] = another dose, or the depositor's remark.

SMILES	GRK2 aptamer HTS	MEKK2mut PB1 HTS	MEKK3 PB1 HTS	MEKK2wt PB1 HTS	MEKK2wt confirm	MEKK2mut-MEK5	MEKK3 confirm
CCOC(=O)c1c(/N=C/c2cc(C)ccc2O)sc2c1CCN(C)C2	0.0	33.0	102.0	124.0	·	·	·
CCc1ccc2c(CN3CCc4cc(OC)c(OC)cc4C3)cc(=O)oc2c1	3.0	-3.0	91.0	93.0	·	·	·
O=C(CCc1nc2ccccc2s1)OCC(=O)N1CCN(C(=O)c2ccco2)CC1	1.0	3.0	102.0	105.0	·	·	·
O=C1COc2ccc(C(=O)CSc3nc4ccccc4c(=O)n3-c3ccc(Cl)c(Cl)c3)cc2N1	0.0	0.0	136.0*	113.0	37.0	-26.0	72.0
O=[N+]([O-])c1ccc(/C=C/C2=NN(c3ccccc3)C(c3ccco3)C2)o1 (stereo not drawn)	·	44.0	15.0*[inhibitor]	·	29.0	-52.0	20.0*
CCCCCCCCCC[n+]1cccc2c3ccccc3ccc21	·	10.0	119.0	213.0*	150.0	22.0	102.0
COc1ccc(C(=O)CSc2n[nH]c(C)n2)cc1[N+](=O)[O-]	0.0	-14.0	46.0*[inhibitor]	59.0	104.0	1.0	101.0
CCC[C@@H](CN[C@@H](CNC)[C@H](C)CC)NCC1CCC(C(C)(C)C)CC1 (stereo partly drawn)	0.0	5.0	103.0	148.0*	134.0	35.0	109.0
COc1ccc(NC(=O)c2nc[nH]c2C(=O)NCC(=O)OC(C)(C)C)cc1	1.0	4.0	50.0*[inhibitor]	54.0	104.0	2.0	101.0
OC(CN1CCN(c2ccccn2)CC1)Cn1c2ccccc2c2ccccc21 (stereo not drawn)	0.0	11.0	104.0	125.0	·	·	·
Cc1nc2c(oc3ccc(Cl)cc32)c(=O)[nH]1	2.0	-29.0	49.0*[inhibitor]	50.0	97.0	-1.0	102.0
CCOc1ccc(Cl)cc1S(=O)(=O)N1CCC(C(=O)NCC2CCCO2)CC1 (stereo not drawn)	3.0	-2.0	98.0	94.0	·	·	·
COc1cccc(CC2(CO)CCCN(Cc3cn[nH]c3C3CCCCC3)C2)c1 (stereo not drawn)	0.0	5.0	101.0	112.0	·	·	·
COC(=O)c1ccccc1OCCCCN1CC(C)OC(C)C1 (stereo not drawn)	1.0	1.0	152.0*	102.0	109.0	12.0	108.0
CC(=O)NS(=O)(=O)c1ccc(NC(=S)NC(=O)COc2ccccc2C)cc1	0.0	0.0	139.0*	106.0	92.0	-6.0	98.0
CCOc1ccccc1N/C(=N/c1nc(C)cc(C)n1)NC(=O)Nc1ccc(Cl)c(Cl)c1	0.0	-1.0	72.0*[inhibitor]	94.0	100.0	-5.0	102.0
FC(F)(F)c1cc(N2CCN(Cc3ccccc3)CC2)c2ccccc2n1	0.0	-13.0	75.0*[inhibitor]	84.0	95.0	-7.0	95.0
O=C(O)CSc1cnc2ccccc2n1	0.0	1.0	103.0	103.0	·	·	·
Cc1ccc(-c2ccc(/C=N/NC(=S)Nc3ccccc3)o2)cc1[N+](=O)[O-]	3.0	0.0	94.0	86.0	·	·	·
Cc1ccc(NC(=O)c2ccc(CN3CCN(C)CC3)cc2)cc1Nc1nccc(-c2cccnc2)n1	0.0	·	115.0	·	·	·	103.0
c1cc(-c2cccs2)nc(-c2cccs2)c1	2.0	-3.0	96.0	94.0	·	·	·
CC(=O)N1N=C(c2ccco2)CC1c1ccc(C)cc1 (stereo not drawn)	0.0	1.0	135.0*	110.0	103.0	1.0	105.0
COc1ccc(NC(=O)Cc2cccc3ccccc23)cc1	1.0	-1.0	100.0	104.0	·	·	·
COc1cc(C(=O)n2cnc3ccccc32)c([N+](=O)[O-])cc1OC	0.0	2.0	105.0	109.0	·	·	·
Cc1cccc(CN2CCN(CC(=O)NCCCN3CCN(c4ccc(F)cc4)CC3)C2=O)c1	0.0	34.0	111.0	180.0*	146.0	25.0	108.0
Fc1ccccc1-c1csc(=Nc2cccnc2)n1CCCn1ccnc1	2.0	3.0	137.0*	102.0	114.0	19.0	104.0
COc1ccc(C(=O)C[n+]2ccc(N(C)C)cc2)cc1	0.0	29.0	135.0*	120.0	105.0	-4.0	105.0
